CCHF vOTU inh = CCHFV vOTU protease inhibition; AID 651958; Pep-AMC fluorescence; inhibition, % at 11.5 µM; 370,000 tested, 0.55% active; in the data active means inhibition above about 30%
PriA SSB inh = blocks PriA binding to SSB C-terminal tail; AlphaScreen SSBct-PriA binding, biotinylated peptide; inhibition, % at 33 µM; 430,000 tested, 0.6% active; AID 1272365; in the data active means inhibition mostly above about 37%, no sharp cut-off; inactive means mostly below about 20%
Mtb hypoxia rep = inhibitors of hypoxia-regulated fluorescent reporter in Mycobacterium tuberculosis | M. tuberculosis hypoxia-regulated fluorescent reporter, fluorescence | fluorescence inhibition, % (concentration not given with the values) | AID 1159583 | 300,000 tested, 0.1% active; in the data active means fluorescence inhibition mostly above about 23%, no sharp cut-off; inactive means mostly below about 17%
ugtP null kill = compounds lethal to S. aureus RN4220 ugtP deletion mutant. AID 1259309. 330,000 tested, 0.54% active. growth inhibition, % (test concentration not listed). OD600 growth, 16 h; in the data active means growth inhibition above about 68%
Sa RN4220 lethal = kills Staphylococcus aureus RN4220 | S. aureus RN4220 growth, OD600, 16 h | 330,000 tested, 0.33% active | inhibition, % (no concentration beside the values); in the data active means inhibition above about 85%
A number is an active result; n = inactive; x = no result shown; ! = not active in a repeat. Only some compounds are listed: those with a hit (about 1.4% of all), similar ones and a draw of the others.

SMILES	CCHF vOTU inh	PriA SSB inh	Mtb hypoxia rep	ugtP null kill	Sa RN4220 lethal
COc1ccc(NC(=S)Nc2cccc3ccccc23)cc1OC	n	42.6	n	n	n
Nn1c(-c2ccccn2)n[nH]c1=S	x	83.0	x	x	x
FC(F)Sc1ccc(NC(=S)NCC2CCCCC2)cc1	n	n	n	99.6	99.1
Clc1cc2c(c3ncccc13)OCN(Cc1cccnc1)C2	x	101	x	x	x
N#CC(=NNc1ccc(Cl)cc1)C(N)=S	x	n	x	88.1	n
CCc1ccc(S(=O)(=O)N2CCC(c3nnc(CC)s3)CC2)cc1	x	n	x	x	x
N=C1SC(c2ccccc2)C(=O)N1c1ncc(Cc2ccccc2Cl)s1 (centres undefined)	n	n	n	89.9	n
Fc1cccc([C@H]2CCNC2)c1	x	n	x	x	x
O=C(c1ccc(-c2cc(O)c3ncccc3c2)cc1)N1CCNCC1	n	74	n	n	n
C=C1CC2C3CCc4cc(OC)ccc4C3CC[C@]12C (some centres undefined)	x	x	n	88.6	n
Clc1nc(-c2ccccn2)nc2scc(-c3ccccc3)c12	n	n	n	n	n
COc1ccc2cc(C(=O)N3CCC(Oc4ncccc4C#N)CC3)[nH]c2c1	x	n	x	x	x
COc1ccc(CC(=O)Nc2ccc3c(c2)N(C(=O)C(C)C)CCC3)cc1OC	x	n	x	x	x
CCS(=O)(=O)c1ccc(C(=O)N(CCCN(C)C)c2nc3c(OC)ccc(C)c3s2)cc1	x	n	x	x	x
CN(C)CCN(C(=O)c1ccc(S(=O)(=O)N(C)c2ccccc2)cc1)c1nc2cc3c(cc2s1)OCO3	n	36	n	n	n
NC(=O)c1cc(S(=O)(=O)NCCCc2ccccc2)cs1	n	49	n	n	n
CCc1ccc(OCC(O)CN2CCC(CN3C(=O)c4cccc5cccc(c45)C3=O)CC2)cc1 (centres undefined)	n	n	n	85	n
CC1CCCC(=NNc2ccc([N+](=O)[O-])cc2[N+](=O)[O-])C1 (centres undefined)	x	57.8	n	n	n
N#C/C(=N\Nc1ccccc1Cl)C(=O)c1ccccc1	n	x	x	x	x
CCOc1ncccc1C(=O)Nc1ccc2c(c1)CCCN2S(=O)(=O)CC	x	38	x	x	x
Cc1ccc(N2C(=O)N(CC(=O)N3CCCCC3C)c3ccccc3S2(=O)=O)cc1 (centres undefined)	x	n	x	x	x
Cc1cc2c(cc1S(=O)(=O)Nc1ccc(OC(F)(F)F)cc1)OCC(=O)N2	n	n	n	91.7	n
O=C(NCCc1ccccc1)C(=O)NCC1CCN(C(=O)c2cccnc2)CC1	x	n	x	x	x
Cc1ccnc(Nc2ccc(NCCNC(=O)c3ccc(Br)o3)nn2)c1	x	62	x	x	x
COC(=O)CC1=C(C(=O)OC)C2(C(=O)Nc3c(C)cccc32)C(C#N)=C(N)O1 (centres undefined)	n	n	n	94.5	97.3
SMILES	CCHF vOTU inh	PriA SSB inh	Mtb hypoxia rep	ugtP null kill	Sa RN4220 lethal
O=C(CSc1cccc2cccnc12)Nc1cccc(C(F)(F)F)c1	x	125.5	x	x	x
CCCCCn1c(=O)c(C(=O)Nc2cnccn2)c(O)c2ccccc21	n	n	x	99.4	n
COc1cc(C(=O)N2CCN(c3ccc(NCC4CCCO4)nn3)CC2)cc(OC)c1OC (centres undefined)	x	n	x	x	x
COc1ccc2oc(C(=O)OCC(=O)NCc3ccc(OC)c(OC)c3)c(C)c2c1	n	n	n	n	n
COc1ccc(N2CCN(C(=O)CN3C(=O)NC(C)(c4ccc5ccccc5c4)C3=O)CC2)cc1 (centres undefined)	n	n	n	n	n
Brc1ccc(CSc2ncnc3ccccc23)cc1	x	n	x	x	x
O=C(Nc1cnc2cc(C(F)(F)F)nn2c1)c1cnn(-c2ccccc2)n1	x	n	x	x	x
Oc1ccc(Br)c2cccnc12	x	n	x	x	x
Fc1ccc(-c2ccc(-c3cc(-c4ccccc4)nnc3-c3ccccc3)o2)cc1Cl	x	n	x	x	x
CCOc1cc(C=NN=Cc2ccc(O)c(OCC)c2)ccc1O	x	n	n	n	n
Fc1ccc(Cc2nnc(-c3cccs3)o2)cc1	n	n	x	n	n
CN(C(=O)Cc1csc2nc(-c3ccc(F)cc3)cn12)c1ccccc1	x	n	x	x	x
Cc1c(CCOC(=O)C23CC4CC(CC(C)(C4)C2)C3)sc[n+]1Cc1ccccc1	n	n	n	100.2	n
CN(C)S(=O)(=O)c1ccc(C(=O)OCC(=O)NC(=O)NC2CCCC2)cc1	n	n	30.7	n	n
O=C(NN=Cc1ccccc1O)C1CC(=O)N(c2ccc(F)cc2)C1 (centres undefined)	x	n	n	n	n
COc1ccc(Cl)cc1NC(=O)NCC1CCN(c2nc3ccccc3s2)CC1	x	n	x	x	x
CCOC(=O)C1=C(C)OC(N)=C(C#N)C12C(=O)N(C)c1ccccc12 (centres undefined)	n	n	n	n	90.5
CN(C)CCN(C(=O)c1ccc(C(=O)c2ccccc2)cc1)c1nc2cc3c(cc2s1)OCCO3	n	49	n	n	n
CCOc1cc(C=NO)cc(Br)c1OCc1ccc(Cl)cc1	x	n	n	91	n
COc1ccc(C(=O)NC(=S)Nc2ccc(CN3CCOCC3)cc2)cc1Cl	n	n	n	86.3	n
COC(=O)C1=C(C)OC(N)=C(C#N)C12C(=O)Nc1ccccc12 (centres undefined)	n	n	n	n	n
CCn1c(=NC(=O)c2cc(=O)c3ccccc3o2)sc2c(OC)ccc(OC)c21	x	n	x	x	x
